The text below walks through data of PubChem BioAssay (EPA / NIEHS).

Activity calls are given as the source filed them. Rule for the calls: active = hit-call score of the fitted dose curve at least 0.9, where 1 is the maximum; inactive = score below 0.9.

Test [1] is described as follows: ATG_M_32_CIS: Attagene CIS-FACTORIAL HepG2 Assay for M32 Transcription Factor (Internal Marker) (AID 2282949).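 Note: background control marker of the multiplexed CIS panel rather than a real target.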 To be noted: HepG2 Attagene cis-factorial M32 reporter, mRNA; actives raise or lower the signal. Summed up:
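Internal background marker read-out: RT-PCR/capillary electrophoresis fluorescence of reporter transcripts from transiently transfected HepG2 cells after 24 h chemical exposure. Activity fitted bidirectionally relative to DMSO negative control.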

Test [2] deals with Hypoxia-inducible factor 1-alpha (Homo sapiens) (UniProt Q16665). Kind of test: ATG_HIF1a_CIS: Attagene CIS-FACTORIAL HepG2 Assay for human Hypoxia Inducible Factor 1 (HIF1A) (AID 2282951). To be noted: HepG2 Attagene cis-factorial HIF1a reporter transcription; actives raise or lower the signal. Summed up:
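RT-PCR/capillary electrophoresis fluorescence readout of reporter transcripts from endogenous-TF-driven cis elements in transfected HepG2 cells, 24 h exposure; activity fitted in both directions against DMSO controls.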

The target in test [3] is Hepatocyte nuclear factor 6 (Homo sapiens) (UniProt Q9UBC0). Nature of the test: ATG_HNF6_CIS: Attagene CIS-FACTORIAL HepG2 Assay for human Hepatocyte Nuclear Factor 6 (HNF6) (AID 2282952). To be noted: HepG2 Attagene cis-factorial HNF6 reporter transcription; actives raise or lower the signal. Put shortly: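 HepG2 cells transiently transfected with cis-element-driven multiple reporter transcription units, dosed 24 h; reporter mRNA quantified by RT-PCR, FAM primer extension, HpaI digestion and capillary electrophoresis; bidirectional fit versus DMSO baseline.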
Chain of Hepatocyte nuclear factor 6 (Homo sapiens) (Q9UBC0 whole entry, looked up): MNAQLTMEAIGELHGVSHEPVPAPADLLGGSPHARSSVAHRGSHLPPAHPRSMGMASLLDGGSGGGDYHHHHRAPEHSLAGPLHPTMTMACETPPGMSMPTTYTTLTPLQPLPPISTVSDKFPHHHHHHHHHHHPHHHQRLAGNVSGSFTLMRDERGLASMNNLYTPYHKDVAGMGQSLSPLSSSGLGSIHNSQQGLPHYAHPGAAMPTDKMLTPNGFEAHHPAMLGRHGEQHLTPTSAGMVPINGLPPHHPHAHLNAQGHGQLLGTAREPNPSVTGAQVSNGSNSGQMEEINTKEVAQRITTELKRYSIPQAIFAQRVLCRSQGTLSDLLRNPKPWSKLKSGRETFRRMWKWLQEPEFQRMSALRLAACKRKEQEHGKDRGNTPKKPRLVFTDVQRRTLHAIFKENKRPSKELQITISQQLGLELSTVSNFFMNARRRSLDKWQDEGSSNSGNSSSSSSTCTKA

In test [4] the target is Heat shock factor protein 1 (Homo sapiens) (UniProt Q00613). Nature of the test: ATG_HSE_CIS: Attagene CIS-FACTORIAL HepG2 Assay for human Heat Shock Transcription Factor 1 (HSE) (AID 2282953). To be noted: HepG2 HSE cis-reporter, Attagene RNA transcription; actives raise or lower the signal. Summed up:
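After a 24 h incubation with test chemical, transfected HepG2 cells were harvested for RNA; reporter transcripts were measured by RT-PCR and capillary electrophoresis. Values reflect gain or loss of signal relative to DMSO.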

Test [5] is described as follows: ATG_MRE_CIS: Attagene CIS-FACTORIAL HepG2 Assay for human Metal Responsive Element (MRE) (AID 2282954). To be noted: HepG2 MRE cis-reporter transcription, Attagene multiplex; actives raise or lower the signal. Put shortly:
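After a 24 h chemical exposure, transiently transfected HepG2 cells yield RNA whose reporter sequences are amplified, FAM-labelled and sized by capillary electrophoresis. Curves are fitted bidirectionally relative to DMSO.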

The nature of test [6]: ATG_PXRE_CIS: Attagene CIS-FACTORIAL HepG2 Assay for human Pregnane X Receptor Element (PXRE) (AID 2282957). To be noted: HepG2 Attagene CIS-FACTORIAL PXRE reporter, mRNA; actives raise or lower the signal. Put shortly:
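HepG2 cells transiently transfected with cis-regulated multiple reporter transcription units; endogenous factor activity measured as reporter mRNA 24 h after dosing. RT-PCR, fluorescent primer extension, HpaI digestion, capillary electrophoresis; bidirectional fit versus DMSO baseline.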

A short description of test [7]: ATG_PPRE_CIS: Attagene CIS-FACTORIAL HepG2 Assay for human Peroxisome Proliferator-activated Response Element (PPRE) (AID 2282958). To be noted: HepG2 PPRE cis-element reporter, Attagene transcription factor profiling; actives raise or lower the signal. Put shortly:
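Read-out: fluorescent reporter mRNA fragments resolved by capillary electrophoresis after RT-PCR. HepG2 cells carried transiently transfected PPRE-driven cis reporter constructs and were dosed for 24 h; gain or loss of signal fitted relative to DMSO.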

The nature of test [8]: ATG_RORE_CIS: Attagene CIS-FACTORIAL HepG2 Assay for human RAR-related Orphan Receptor Element (RORE) (AID 2282959). To be noted: HepG2 Attagene cis-factorial RORE reporter, mRNA; actives raise or lower the signal. Summed up:
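Readout: fluorescent reporter mRNA by RT-PCR plus capillary electrophoresis, 24 h after dosing transfected HepG2 cells. Endogenous transcription factor activity on a cis promoter element is measured. Gain or loss of signal fitted against DMSO.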

Test [9] can be described thus: ATG_Sox_CIS: Attagene CIS-FACTORIAL HepG2 Assay for human SRY-box transcription factor (SOX) (AID 2282960). To be noted: HepG2 Attagene cis-factorial SOX reporter, mRNA; actives raise or lower the signal. Put shortly: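 Read-out: fluorescent RT-PCR products of SOX1-linked reporter transcripts resolved by capillary electrophoresis, fitted bidirectionally against DMSO. Transiently transfected HepG2 cells, 24 h after chemical exposure, endogenous transcription factor activity.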

Test [10] has as its target Transcription factor Sp1 (Homo sapiens) (UniProt P08047). Nature of the test: ATG_Sp1_CIS: Attagene CIS-FACTORIAL HepG2 Assay for human Specificity Protein 1 (Sp1) (AID 2282961). To be noted: HepG2 Sp1 cis-reporter transcription, actives raise or lower the signal. Put shortly:
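Read-out: fluorescence of 6-FAM-labeled, HpaI-digested RT-PCR products separated by capillary electrophoresis. HepG2 cells carried transfected cis-element reporter units and were exposed to chemicals for 24 h; gain or loss of signal fitted relative to DMSO.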

Test [11] is described as follows: ATG_SREBP_CIS: Attagene CIS-FACTORIAL HepG2 Assay for human Sterol Regulatory Element Binding (SREBP) (AID 2282962). To be noted: HepG2 Attagene cis-factorial SREBP reporter, mRNA; actives raise or lower the signal. Put shortly:
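Transfected HepG2 (cis-regulated reporter library, endogenous TFs) → compound 24 h → total RNA → oligo(dT) RT → reporter-specific PCR → FAM primer extension, HpaI cut → CE fluorescence. Fit bidirectional vs DMSO.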

The target of test [12] is Signal transducer and activator of transcription 3 (Homo sapiens) (UniProt P40763). Nature of the test: ATG_STAT3_CIS: Attagene CIS-FACTORIAL HepG2 Assay for human Signal Transducer and Activator of Transcription 3 (STAT3) (AID 2282963). To be noted: HepG2, Attagene cis-factorial STAT3 reporter transcription; actives raise or lower the signal. Summed up:
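After a 24 h compound incubation, total RNA from MRTU-transfected HepG2 cells was converted to cDNA and reporter sequences PCR-amplified, labelled and profiled by capillary electrophoresis. Gain and loss of signal were referenced to DMSO.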

Test [13] in a line: ATG_TA_CIS: Attagene CIS-FACTORIAL HepG2 Assay for human TA Basal Promoter (AID 2282964). To be noted: HepG2 Attagene CIS-factorial TA basal promoter reporter; actives raise or lower the signal. Summed up: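 Multiplexed mRNA reporter assay, HepG2, 24 h. Reporter cDNA amplified, 6-FAM primer-extended, HpaI-cut, CE-sized; DMSO = negative control and baseline.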
Test [14] in a line: ATG_TCF_b_cat_CIS: Attagene CIS-FACTORIAL HepG2 Assay for human T-Cell-Factor with beta-catenin (TCF/b-cat) (AID 2282965). To be noted: HepG2 TCF/beta-catenin cis-reporter transcription, actives raise or lower the signal. Put shortly:
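Measured: reporter mRNA in HepG2 transiently transfected with cis-promoter reporter units, 24 h after chemical addition. Fitting was bidirectional, DMSO as negative control.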

Test [15] can be described thus: ATG_TAL_CIS: Attagene CIS-FACTORIAL HepG2 Assay for human TAL Basal Promoter (AID 2282966).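 Note: background control endpoint measuring basal TAL promoter reporter mRNA not a specific factor.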 To be noted: HepG2 Attagene cis-factorial TAL promoter reporter; actives raise or lower the signal. Summed up: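 HepG2 cells were transiently transfected with promoter-driven multiplexed reporter units and dosed for 24 h. Reporter mRNA was measured by RT-PCR with capillary electrophoresis fluorescence; bidirectional fits used DMSO as baseline, serving as a background control.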

Test [16] in a line: ATG_TGFb_CIS: Attagene CIS-FACTORIAL HepG2 Assay for human Transforming Growth Factor (TGF) (AID 2282967). To be noted: HepG2 Attagene CIS TGFb reporter, mRNA transcription; actives raise or lower the signal. Summed up: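 Transcript-level reporter readout: HepG2 transfectants, 24 h exposure, RNA to cDNA, reporter-specific PCR, fluorescent primer extension, capillary sizing against ROX standards. Gain- or loss-of-signal relative to DMSO.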

The nature of test [17]: ATG_VDRE_CIS: Attagene CIS-FACTORIAL HepG2 Assay for human Vitamin D Receptor Element (VDRE) (AID 2282968). To be noted: HepG2 VDRE cis-reporter transcription, actives raise or lower the signal. Summed up:
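In transiently transfected HepG2 liver cells, gain or loss of reporter mRNA after 24 h exposure is scored relative to DMSO, using fluorescence detection by capillary electrophoresis of RT-PCR products.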

A short description of test [18]: ATG_PBREM_CIS: Attagene CIS-FACTORIAL HepG2 Assay for human Phenobarbital-responsive Enhancer Module (PBREM) (AID 2282955). To be noted: HepG2 PBREM cis-reporter, Attagene multiplexed transcription; actives raise or lower the signal. Put shortly: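 Reporter mRNA read by RT-PCR, 6-FAM primer extension, HpaI digestion and capillary electrophoresis. Transfected HepG2 cells, 24 h compound exposure. Gain or loss of signal fitted bidirectionally relative to DMSO baseline.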

Test [19] deals with Paired box protein Pax-6 (Homo sapiens) (UniProt P26367). Nature of the test: ATG_Pax6_CIS: Attagene CIS-FACTORIAL HepG2 Assay for human Paired Box 6 (PAX6) (AID 2282956). To be noted: HepG2 CIS-FACTORIAL PAX6 reporter transcription, RNA readout; actives raise or lower the signal. Summed up:
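Transient MRTU transfection of HepG2 → compound exposure 24 h → TriZol RNA, oligo(dT) RT → PCR, 6-FAM primer extension, HpaI cut → capillary electrophoresis; activity fitted both directions against DMSO.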

Test [20] can be described thus: ATG_M_06_CIS: Attagene CIS-FACTORIAL HepG2 Assay for M06 Transcription Factor (Internal Marker) (AID 2282950). To be noted: HepG2 Attagene CIS-FACTORIAL M06 internal marker reporter; actives raise or lower the signal. Summed up: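 Fluorescence-labelled RT-PCR products from cis-promoter reporter units, cut with HpaI and resolved by capillary electrophoresis, give the signal. Cells are human HepG2, dosed for 24 h. Serves as background control, fitted relative to DMSO.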

As a reminder, the AC50 is the concentration at which the activity in the assay is half-maximal.

Chain of Hypoxia-inducible factor 1-alpha (Homo sapiens) (Q16665 whole entry, looked up): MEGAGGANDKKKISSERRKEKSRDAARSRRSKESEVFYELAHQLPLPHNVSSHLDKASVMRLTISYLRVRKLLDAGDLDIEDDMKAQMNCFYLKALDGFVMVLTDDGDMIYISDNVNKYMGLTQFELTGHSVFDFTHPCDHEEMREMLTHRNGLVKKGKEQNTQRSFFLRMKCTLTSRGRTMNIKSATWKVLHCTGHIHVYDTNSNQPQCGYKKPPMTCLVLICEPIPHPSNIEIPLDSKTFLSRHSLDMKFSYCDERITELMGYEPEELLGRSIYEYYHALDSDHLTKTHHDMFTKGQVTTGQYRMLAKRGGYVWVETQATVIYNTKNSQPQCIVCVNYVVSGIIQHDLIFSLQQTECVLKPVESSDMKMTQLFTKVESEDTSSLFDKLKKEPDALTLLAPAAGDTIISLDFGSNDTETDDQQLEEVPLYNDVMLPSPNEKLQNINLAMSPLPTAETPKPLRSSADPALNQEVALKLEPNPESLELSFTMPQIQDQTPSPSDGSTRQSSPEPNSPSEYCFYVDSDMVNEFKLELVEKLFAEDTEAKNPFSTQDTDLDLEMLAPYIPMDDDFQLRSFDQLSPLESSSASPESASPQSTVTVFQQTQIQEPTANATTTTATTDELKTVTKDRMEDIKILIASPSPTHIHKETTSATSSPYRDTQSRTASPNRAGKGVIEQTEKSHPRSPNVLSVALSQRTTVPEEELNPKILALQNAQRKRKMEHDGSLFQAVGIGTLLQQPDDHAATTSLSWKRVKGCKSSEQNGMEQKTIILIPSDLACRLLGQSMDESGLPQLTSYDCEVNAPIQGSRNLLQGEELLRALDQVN
Chain of Signal transducer and activator of transcription 3 (Homo sapiens) (P40763 whole entry, looked up): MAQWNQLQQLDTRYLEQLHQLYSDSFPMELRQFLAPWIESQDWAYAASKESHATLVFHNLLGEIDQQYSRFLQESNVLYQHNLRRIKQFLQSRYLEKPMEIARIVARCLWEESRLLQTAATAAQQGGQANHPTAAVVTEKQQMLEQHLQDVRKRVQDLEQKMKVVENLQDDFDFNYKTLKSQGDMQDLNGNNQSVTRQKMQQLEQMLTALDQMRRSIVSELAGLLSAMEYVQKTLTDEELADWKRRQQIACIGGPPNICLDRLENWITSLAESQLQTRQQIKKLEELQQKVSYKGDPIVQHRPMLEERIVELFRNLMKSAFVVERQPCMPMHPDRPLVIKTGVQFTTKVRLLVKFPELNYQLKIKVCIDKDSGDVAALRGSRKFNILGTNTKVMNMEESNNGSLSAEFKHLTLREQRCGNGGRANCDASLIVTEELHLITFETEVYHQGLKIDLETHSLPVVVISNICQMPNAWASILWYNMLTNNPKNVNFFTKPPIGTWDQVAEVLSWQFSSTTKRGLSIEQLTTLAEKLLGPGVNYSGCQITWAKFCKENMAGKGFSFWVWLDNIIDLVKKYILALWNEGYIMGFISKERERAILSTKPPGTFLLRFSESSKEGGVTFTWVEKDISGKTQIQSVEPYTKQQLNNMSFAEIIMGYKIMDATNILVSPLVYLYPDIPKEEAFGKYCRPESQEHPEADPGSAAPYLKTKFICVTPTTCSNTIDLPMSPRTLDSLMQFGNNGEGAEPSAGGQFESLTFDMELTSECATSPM
Chain of Paired box protein Pax-6 (Homo sapiens) (P26367 whole entry, looked up): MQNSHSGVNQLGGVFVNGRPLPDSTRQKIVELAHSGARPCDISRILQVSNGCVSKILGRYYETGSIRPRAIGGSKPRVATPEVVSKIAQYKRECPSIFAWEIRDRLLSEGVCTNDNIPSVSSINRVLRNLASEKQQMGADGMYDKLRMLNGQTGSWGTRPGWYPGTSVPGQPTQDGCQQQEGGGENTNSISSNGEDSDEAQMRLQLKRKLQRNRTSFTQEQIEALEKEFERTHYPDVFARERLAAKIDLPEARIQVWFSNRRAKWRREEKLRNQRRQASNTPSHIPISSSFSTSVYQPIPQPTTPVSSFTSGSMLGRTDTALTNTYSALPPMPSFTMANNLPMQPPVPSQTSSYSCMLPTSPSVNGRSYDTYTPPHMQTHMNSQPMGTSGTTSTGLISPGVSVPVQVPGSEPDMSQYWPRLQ
Chain of Heat shock factor protein 1 (Homo sapiens) (Q00613 whole entry, looked up): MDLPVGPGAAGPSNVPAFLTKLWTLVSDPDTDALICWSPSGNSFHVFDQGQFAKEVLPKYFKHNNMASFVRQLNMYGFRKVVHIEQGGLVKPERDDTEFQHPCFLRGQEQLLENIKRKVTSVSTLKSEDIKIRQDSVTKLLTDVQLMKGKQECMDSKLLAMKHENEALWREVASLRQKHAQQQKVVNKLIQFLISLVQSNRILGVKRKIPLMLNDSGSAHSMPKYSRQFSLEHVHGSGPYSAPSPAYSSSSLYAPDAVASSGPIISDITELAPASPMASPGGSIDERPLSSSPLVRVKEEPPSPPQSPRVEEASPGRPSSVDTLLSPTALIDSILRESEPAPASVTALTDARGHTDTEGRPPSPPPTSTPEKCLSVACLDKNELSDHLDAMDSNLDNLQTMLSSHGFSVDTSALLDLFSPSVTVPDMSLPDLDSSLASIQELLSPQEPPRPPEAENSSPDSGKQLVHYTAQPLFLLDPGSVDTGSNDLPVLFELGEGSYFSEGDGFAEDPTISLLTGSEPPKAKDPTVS
Chain of Transcription factor Sp1 (Homo sapiens) (P08047 whole entry, looked up): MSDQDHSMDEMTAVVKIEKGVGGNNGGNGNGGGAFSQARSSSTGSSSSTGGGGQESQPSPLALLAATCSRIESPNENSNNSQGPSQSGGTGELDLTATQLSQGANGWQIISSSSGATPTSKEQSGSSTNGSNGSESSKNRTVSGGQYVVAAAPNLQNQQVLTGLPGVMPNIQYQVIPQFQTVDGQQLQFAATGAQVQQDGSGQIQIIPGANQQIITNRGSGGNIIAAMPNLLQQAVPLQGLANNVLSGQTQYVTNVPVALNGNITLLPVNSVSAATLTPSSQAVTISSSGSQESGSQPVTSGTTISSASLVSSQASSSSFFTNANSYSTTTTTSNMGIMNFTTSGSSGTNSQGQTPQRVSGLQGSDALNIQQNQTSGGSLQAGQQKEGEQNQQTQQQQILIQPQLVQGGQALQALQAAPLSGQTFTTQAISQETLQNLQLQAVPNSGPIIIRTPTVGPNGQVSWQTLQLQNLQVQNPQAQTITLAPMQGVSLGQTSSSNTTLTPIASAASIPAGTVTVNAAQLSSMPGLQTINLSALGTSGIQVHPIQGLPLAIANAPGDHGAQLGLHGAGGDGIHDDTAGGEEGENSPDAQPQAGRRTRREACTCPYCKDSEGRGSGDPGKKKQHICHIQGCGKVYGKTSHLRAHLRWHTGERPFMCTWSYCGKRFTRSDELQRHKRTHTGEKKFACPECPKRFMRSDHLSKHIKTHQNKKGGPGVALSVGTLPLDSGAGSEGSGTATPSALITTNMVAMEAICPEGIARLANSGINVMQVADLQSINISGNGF

As for `CC(C)[C@@H](Nc1ccc(C(F)(F)F)cc1Cl)C(=O)OC(C#N)c1cccc(Oc2ccccc2)c1` (some centres not stated), the compound was called inactive in test [1], in test [2], in test [3], in test [4], in [5] and in [7]. In addition, the outcome in [8], in test [9], in test [10], in test [11], in test [12] and in test [13] was inactive. Further, the result in test [14], in test [15] and in test [16] was inactive. In addition, the concentration at half-maximal activity (AC50) is 693 nM (active) in test [6] and 734 nM (active) in test [17].
For `Cc1cc(Cl)ccc1OC(C)C(=O)O` (configuration not stated), the result in [1], in test [2], in test [3], in test [4], in test [5] and in test [18] was inactive. In addition, the result in [19], in test [6], in [8], in test [9], in test [10] and in [11] was inactive. Also, the compound was classed as inactive in [12], in test [13], in [15] and in test [16]. Further, the AC50 in test [7] is 68400 nM (active).
As to `CCOC(=O)Cc1ccccc1`, the compound was called inactive in test [1], in [2], in [3], in [4], in [5] and in test [18]. Besides, the outcome in test [19], in [7], in test [8], in test [9], in [10] and in test [11] was inactive. Besides, the compound was classed as inactive in test [12], in test [13], in test [15], in test [16] and in test [17].
Consider `O=C(NC(=O)c1c(F)cccc1F)Nc1cc(Cl)c(OC(F)(F)C(F)C(F)(F)F)cc1Cl` (configuration not stated), for which the outcome in test [1], in test [2], in test [3], in test [4], in [5] and in [19] was inactive. The call in [6], in test [8], in [9], in [10], in test [11] and in test [12] was inactive. The outcome in [13], in test [15], in [16] and in test [17] was inactive.
For the compound `Cc1cc(C(F)(C(F)(F)F)C(F)(F)F)ccc1NC(=O)c1cccc(I)c1C(=O)NC(C)(C)CS(C)(=O)=O`, the compound was classed as inactive in test [1], in test [2], in [3], in [4], in [5] and in test [18]. Further, the call in [19], in test [7], in test [8], in test [10], in [11] and in test [12] was inactive. Besides, the result in test [13], in test [14], in test [15] and in [16] was inactive. Also, the AC50 in test [6] is 633 nM (active).
Regarding `Cc1cc(Cl)ccc1OCCCC(=O)O`, the outcome in test [20], in test [2], in [3], in [4], in [5] and in test [19] was inactive. Besides, the compound was classed as inactive in [6], in [7], in test [8], in test [9], in [10] and in test [11]. Also, the result in test [12], in [13], in test [14], in [15], in test [16] and in test [17] was inactive.
